Screening data: PubChem BioAssay, National Center for Advancing Translational Sciences (NCATS)
Sm TGR inh: S. mansoni TGR enzyme inhibition. Q962Y6. actives 3% (n = 360,000). purified TGR, DTNB reduction, TNB absorbance 405 nm. Potency, µM (titrated, usually from 114 µM), inactives show at the highest dose activity change, negative = inhibition, actives largely listed as inhibitors. AID 485364; further: potency means the concentration at half of the fitted maximal effect; on the % scale 0 is the no-effect control and ±100 the full control effect; nearly all actives have a fitted effect of over 60% in size
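First, TGR (20 nM dispensed) and NADPH were mixed with compound. Second, a 15 min room-temperature incubation followed. Third, further NADPH and then DTNB were added to start the reaction. Finally, TNB absorbance was monitored kinetically.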
HCV inhibitor: blocks hepatitis C virus; Huh7.5.1 HCVcc-Cre infection, luciferase reporter, 44 h; Potency, µM (titrated, usually from 41.8 µM), inactives show top-dose activity change, negative = inhibition, usual class: inhibitors; actives 3.4% (n = 340,000); further: potency means the concentration at half of the fitted maximal effect; on the % scale 0 is the no-effect control and ±100 the full control effect
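Compounds are dispensed onto cells plated 4 h earlier at 1,000 per well, with HCVcc-Cre virus (about 0.5 moi) added next. Following 44 h of culture, luminescent signal is measured for 15 sec after 15 min with substrate at room temperature.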
HCMV inh: inhibitors of human cytomegalovirus | HFF cells, HCMV-luciferase reporter, 72 h; active compounds read low | activity change, negative = inhibition, % at 57.5 µM | actives 4.5% (n = 410,000); in the data active means activity change below about -60%; inconclusive means no clear call, values can overlap the other calls; inactive means above about -39%; further: on the % scale 0 is the no-effect control and ±100 the full control effect
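Two compound doses tested in HFFs infected with HCMV-luciferase, MOI 1 PFU/cell, 72 h at 37C. Lysate luminescence read with OneGlo; data normalized against buffer-only and 10uM Salinomycin inhibitor controls.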
SARS PLP yeast: inhibitors of SARS-CoV papain-like protease in yeast. S. cerevisiae expressing SARS-CoV PLpro, growth rescue. Potency, µM (doses to about 32.9 µM), for inactives: at the top dose activity, positive = growth rescue, usual class: activators. actives 0.19% (n = 330,000); calls by dose curve; further: potency means the concentration at half of the fitted maximal effect; 0% is about no effect; nearly all actives have a fitted effect of over 55% in size
Pf growth 48h: P. falciparum growth inhibition at 48 hours (one generation). actives 5.9% (n = 310,000). P. falciparum luciferase growth in erythrocytes, 48 h. AID 504832. Potency, µM (titrated, usually from 28.7 µM), without a hit: at the top dose activity change, negative = inhibition, most hits filed as inhibitors; further: potency means the concentration at half of the fitted maximal effect; on the % scale 0 is the no-effect control and ±100 the full control effect
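Luciferase-expressing parasites in RBCs, 2% Hct / 0.1% parasitemia final; RPMI 1640 + 0.5% Albumax; 37 C, 5% CO2, one generation; luminescence read-out, lower signal = inhibition.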
Pf growth 96h: P. falciparum growth inhibition at 96 hour, primary screen for plastid delayed-death inhibitors. actives 6.9% (n = 320,000). P. falciparum luciferase reporter growth, 96 h. Potency, µM (titrated, usually from 28.7 µM), without a hit: top-dose activity change, negative = inhibition, hits mostly inhibitors; further: potency means the concentration at half of the fitted maximal effect; on the % scale 0 is the no-effect control and ±100 the full control effect
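96 h incubation, 37 C, 5% CO2, of luciferase-reporter P. falciparum-infected RBCs (2% hematocrit, 0.05% parasitemia final) with test compounds; endpoint luminescence.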
Active calls of the source: *; ? = inconclusive; · = no result given. Most compounds without a hit are left out; they make up all but 15% or so of the library. Unless noted, the call rests on the fitted dose curve; in most records, active means well fitted curve in the direction sought with a large enough effect; inconclusive means small, poorly fitted or top-dose-only effect, or another doubt; inactive means no such curve, though single readings can be large; an effect the other way counts as inactive or inconclusive.

SMILES	Sm TGR inh	HCV inhibitor	HCMV inh	SARS PLP yeast	Pf growth 48h	Pf growth 96h
COc1ccc(NC(=O)c2ccc(-c3ccc([N+](=O)[O-])cc3)o2)cc1OC	-10%	?	-72*	-23%	-13%	6%
Cc1ccc(N=Cc2c(O)n(-c3ccc4c(c3)OCO4)c(=O)c3ccccc23)cc1	-7%	?	?	-9%	·	8.3µM*
O=C(Nc1ccc(NC(=O)C2CC2)cc1)c1cccs1	-24%	4%	-77*	-6%	128%	10µM*
Cc1ccccc1NC(=S)NCc1cccs1	-23%	15%	22	7%	7%	·
O=C(Nc1ccc2oc(-c3ccccc3)nc2c1)c1ccc2ccccc2c1	1%	·	-17	·	·	·
C=CCS(=O)(=O)c1nc2ccccc2s1	14µM*	?	-97*	-45%	?	?
COC(=O)c1ccc(Oc2ccc(S(=O)(=O)N3CCCCC3)cc2N)cc1	-4%	?	-36	-1%	6%	-10%
O=C(c1ccc(Cl)cc1)N1CCC(c2nc3ccccc3o2)CC1	3%	·	-38	·	·	·
Cc1ccc(CCNC(=O)C2CC(=O)N(C3CCCCC3)C2)cc1 (configuration not stated)	-8%	8%	0	1%	8%	1.5µM*
COCCn1c(-c2ccc(C)cc2)nc2c(c(=O)c3ccccc3n2C)c1=O	·	10%	?	·	·	·
CCN1C(=O)[C@H]2[C@@H](c3ccc(C)cc3)N[C@]3(CCCN(Cc4cccn4C)C3=O)[C@H]2C1=O	·	·	-29	·	·	·
Fc1cccc(CCN2CCNC[C@@H]2Cc2ccccc2)c1	·	?	-9	·	·	·
CN1OC[C@@H]2CN(Cc3ccc(Cl)cc3)[C@H](c3cccc(Br)c3)C[C@@H]21	·	-21%	-4	·	·	·
CCCCOc1ccc(C(=O)NNC(=O)c2cnccn2)cc1OC	·	13µM*	?	-1%	·	·
CC1(C)CC(=O)C2=C(C1)N=C1SCCC(=O)N1C2c1cccc([N+](=O)[O-])c1 (configuration not stated)	4%	7%	-3	0%	268%	-17%
Cc1cccc(NC(=O)C2CCCN2S(=O)(=O)c2ccc(Cl)cc2)n1 (configuration not stated)	1%	8%	-25	2%	3%	4%
CCOC(=O)c1c(C)[nH]c(C)c1S(=O)(=O)N1CCOCC1	-2%	3%	?	-2%	28%	6.6µM*
COC(=O)C1=C(C)NC(=O)/C1=C\c1ccco1	25µM*	-16%	-16	-5%	0%	34%
O=C(O)c1cc([N+](=O)[O-])ccc1N1CCCCC1	6%	3%	-4	8%	17%	?
COC(=O)[C@]1(Cc2ccccc2)N[C@H](c2ccc(-c3cc(C(C)=O)cs3)cc2)[C@@H]2C(=O)N(C)C(=O)[C@@H]21	-16%	?	18	1%	9.3µM*	?
O=C(COc1ccccc1)NC(=S)Nc1cccc([N+](=O)[O-])c1	-5%	-4%	-23	-13%	5%	1.7µM*
O=C(CC1OC(=O)c2ccccc21)Nc1cccc(S(=O)(=O)N2CCCCCC2)c1 (configuration not stated)	-22%	?	11	-7%	?	-16%
Cc1nc2ccc(NS(=O)(=O)c3c(C)c(C)cc(C)c3C)cc2s1	-20%	16µM*	-61*	·	?	-19%
